Source: PubChem BioAssay (The Scripps Research Institute Molecular Screening Center)
Shown are actives, neighbours in structure and some others; about 0.9% of the full set was active somewhere.
SRC2 TRFRET art: flags TR-FRET format artefacts in PPARgamma SRC-2 recruitment agonist screen | AID 1049 | TR-FRET artefact counter-screen; hits give high values | TR-FRET ratio at 8 µM | 200,000 tested, 0.4% active
PPARg SRC-1 ag: promotes SRC-1 coactivator recruitment by human PPARgamma; P37231; PPARgamma-SRC-1 coactivator recruitment biochemical assay; activation, % at 8 µM; 200,000 tested, 0.41% active; in the data active = activation above about 19%
Target sequence (P37231 whole entry, looked up): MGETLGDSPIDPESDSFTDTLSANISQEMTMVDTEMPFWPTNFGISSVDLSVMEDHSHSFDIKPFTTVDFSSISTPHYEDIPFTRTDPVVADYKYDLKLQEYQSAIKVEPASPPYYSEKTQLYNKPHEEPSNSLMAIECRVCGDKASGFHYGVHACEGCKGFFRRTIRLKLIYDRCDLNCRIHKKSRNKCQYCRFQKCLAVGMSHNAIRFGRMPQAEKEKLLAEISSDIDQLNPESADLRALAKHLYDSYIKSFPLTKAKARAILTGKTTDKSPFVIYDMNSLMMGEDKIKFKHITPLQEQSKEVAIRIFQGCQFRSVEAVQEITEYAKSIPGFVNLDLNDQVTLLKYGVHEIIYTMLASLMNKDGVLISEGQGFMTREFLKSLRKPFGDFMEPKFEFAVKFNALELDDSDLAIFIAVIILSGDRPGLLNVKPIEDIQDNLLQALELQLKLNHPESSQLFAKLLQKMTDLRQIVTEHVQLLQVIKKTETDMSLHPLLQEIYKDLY
SRC3 TRFRET art: counter-screen for PPARgamma SRC-3 recruitment agonists: TR-FRET artefact; PPARgamma/SRC-3 format; hits give high values; TR-FRET ratio at 8 µM; 99,000 tested, 0.39% active
PPARg SRC2 recr: promotes SRC-2 coactivator recruitment by human PPARgamma; P37231; PPARgamma LBD-SRC-2 recruitment, biochemical; activation, % at 8 µM; 200,000 tested, 0.34% active; in the data active = activation above about 22%
PPARg SRC-3 ag: agonists of human PPARgamma SRC-3 coactivator recruitment; P37231; biochemical PPARgamma/SRC-3 coactivator recruitment assay; activation, % at 8 µM; 200,000 tested, 0.26% active; in the data active = activation above about 23%
SRC1 TRFRET art: TR-FRET artefact, counter-screen to PPARgamma/SRC-1 agonist assay. TR-FRET detection artefact counter-screen, emission ratio; hits give high values. TR-FRET ratio at 8 µM. 99,000 tested, 0.34% active. AID 1051; in the data active = TR-FRET ratio above about 2300
Large screens that a line does not name were inactive. Cut-off read from the data, not from the text of the source, unless noted: active = TR-FRET ratio above about 2000; inactive = the rest.

CN=C1CC(SC)=C1c1ccc(C)cc1	PPARg SRC2 recr 24 (no result: SRC3 TRFRET art, SRC1 TRFRET art)
CC(=O)Nc1c(O)nc(SCC(=O)Nc2ccc(C(C)=O)cc2)[nH]c1=O	PPARg SRC-3 ag 26 (no result: SRC3 TRFRET art, SRC1 TRFRET art)
COc1ccc(/C=C2\N=C(SC)NC2=O)cc1	PPARg SRC2 recr 22 (no result: SRC3 TRFRET art, SRC1 TRFRET art)
COc1ccc(C2=NC(=O)/C(=C\c3cc(OC)c(OC)c(OC)c3)O2)cc1	none
Cc1cc(C)c(S(=O)(=O)NCCn2c(C)cc3ccccc32)c(C)c1	SRC2 TRFRET art 2078 (no result: SRC3 TRFRET art, SRC1 TRFRET art)
N#Cc1cc(Oc2cccc3cccnc23)c(-n2nnc3ccccc32)cc1C#N	none (no result: SRC3 TRFRET art, SRC1 TRFRET art)
CCCSc1nc(C)nc2c1c(=O)n(C)c(=O)n2C	PPARg SRC-1 ag 24 (no result: SRC3 TRFRET art, SRC1 TRFRET art)
O=C(CCCCCn1c(=S)[nH]c2ccc(N3CCOCC3)cc2c1=O)NCc1ccc2c(c1)OCO2	SRC3 TRFRET art 3424
O=C(/C=C/c1ccccc1)N/C(=C/c1ccccc1)C(=O)N1CCCCC1	none (no result: SRC3 TRFRET art, SRC1 TRFRET art)
O=C(CSc1nnc(Cc2csc(Nc3cccc(Cl)c3)n2)o1)N1CCc2ccccc21	SRC2 TRFRET art 2013 (no result: SRC3 TRFRET art, SRC1 TRFRET art)
COc1ccccc1-c1n[nH]c(=S)n1N	none
COc1ccc(C2(CNC(=O)/C=C\c3ccco3)CCCC2)cc1OC	PPARg SRC-1 ag 41 (no result: SRC3 TRFRET art, SRC1 TRFRET art)
CNC(=S)N1N=C(c2ccc(C)cc2)CC1c1cc(OC)ccc1OC (stereo not drawn)	SRC3 TRFRET art 2547, SRC1 TRFRET art 2589
COc1ccc(CC(=O)NCc2nnc(SCC(=O)Nc3cccc(F)c3)n2C)cc1	PPARg SRC2 recr 38
Cc1ccc(-n2ncc(Br)c(Br)c2=O)cc1	none
Cn1cc(/C=N/n2cnc3sc4c(c3c2=O)CCCC4)c2ccccc21	SRC2 TRFRET art 1972 (no result: SRC3 TRFRET art, SRC1 TRFRET art)
Oc1ccc(C2Nc3cccc4cccc(c34)N2)c(O)c1	PPARg SRC-1 ag 30, PPARg SRC-3 ag 31 (no result: SRC3 TRFRET art, SRC1 TRFRET art)
O=C(CSc1nnc2c(n1)[nH]c1ccc(S(=O)(=O)N3CCOCC3)cc12)Nc1ccccc1Cl	SRC3 TRFRET art 2209
CC(NC(=O)CCN1N=C(c2ccccc2)CCC1=O)c1ccc2c(c1)OCCO2 (stereo not drawn)	none
Cc1ccc(NC(=O)COC(=O)CCC(=O)c2cccs2)c(C)c1	none
Cc1cnc(NC(=O)c2ccncc2)s1	none
CC(=O)Nc1ccc(C(=O)Nc2nc(-c3ccccn3)cs2)cc1	SRC2 TRFRET art 1977
CCOC(=O)n1cc(-c2cnc(CNC(=O)C(C)(c3ccccc3)c3ccccc3)o2)c2ccccc21	PPARg SRC2 recr 28
Cc1[nH]c2ccccc2c1C(=O)C(=O)NCCOc1ccccc1	PPARg SRC2 recr 24
COc1ccc(N2CCN(C(=O)c3ccc(Cn4c(=S)[nH]c5ccc(N6CCOCC6)cc5c4=O)cc3)CC2)cc1	none
CCN1/C(=C/c2ccc3cc(C)ccc3[n+]2CC)Sc2cc(C)ccc21	none
CC1CCN(S(=O)(=O)c2ccc3c(c2)oc(=O)n3CC(=O)N2c3ccccc3CC2C)CC1 (stereo not drawn)	SRC2 TRFRET art 2000 (no result: SRC3 TRFRET art, SRC1 TRFRET art)
N#Cc1ccc(-c2ccc(OCC(=O)NCC(=O)Nc3ccc(F)c(F)c3F)cc2)cc1	none
Cc1cc(SCC(=O)Nc2cccc(S(=O)(=O)N3CCOCC3)c2)nc2ccccc12	SRC3 TRFRET art 2197
O=C(COc1ccc(/C=N/NC(=O)c2cc3ccccc3o2)cc1Br)Nc1ccccc1	SRC2 TRFRET art 3281, PPARg SRC2 recr 63 (no result: SRC3 TRFRET art, SRC1 TRFRET art)
COc1cc2nc(C3CCC3)n(NC(=O)c3ccco3)c(=O)c2cc1OC	none
O=C1NCCCC1C(=O)N/N=C/c1ccccc1 (stereo not drawn)	none (no result: SRC3 TRFRET art, SRC1 TRFRET art)
COc1ccc(NS(=O)(=O)c2ccc(NC(=O)c3ccc(N(C)S(C)(=O)=O)cc3)cc2)c(OC)c1	none
Oc1c(Cl)cc(Cl)cc1CNc1ccc(Br)cn1	none (no result: SRC3 TRFRET art, SRC1 TRFRET art)
O=C(c1cc2sccc2n1Cc1ccccc1)N1CCc2ccccc21	SRC2 TRFRET art 2447 (no result: SRC3 TRFRET art, SRC1 TRFRET art)
CCC(C)(C)NC(=O)C(Sc1ccccc1)c1ccccc1 (stereo not drawn)	none
CCCCSc1nc(C)nc2c1c(=O)n(C)c(=O)n2C	none (no result: SRC3 TRFRET art, SRC1 TRFRET art)
O=C(CSc1cn(Cc2ccccc2)c2ccccc12)Nc1nccs1	SRC2 TRFRET art 3013 (no result: SRC3 TRFRET art, SRC1 TRFRET art)
CCS(=O)(=O)N1CCN(c2nc(-c3ccccc3)cs2)CC1	SRC3 TRFRET art 2121
COc1ccc(-c2ccc(C#N)c(SCC(=O)NCCc3ccccc3)n2)cc1OC	SRC2 TRFRET art 2078
Cc1ccc(S(=O)(=O)c2cn(Cc3ccc(F)cc3)c3cc4c(cc3c2=O)OCO4)cc1	SRC3 TRFRET art 2414
CN(Cc1ccco1)C(=O)Cn1nc(-c2ccc(Cl)cc2)ccc1=O	none
Cc1nn(CCc2nc(-c3ccco3)cs2)c2[nH]c(=O)cc(C(F)(F)F)c12	SRC3 TRFRET art 2055
CCOC(=O)c1c(C)[nH]c(C(=O)OCC(=O)c2c(N)n(C)c(=O)n(C)c2=O)c1C	none
CC(=O)Nc1ccc(C(=O)Nc2nc(-c3cccnc3)cs2)cc1	none
CC(C)N(C(=O)c1ccccc1-c1ccccc1)C(C)C	none (no result: SRC3 TRFRET art, SRC1 TRFRET art)
CN(CC1CCOCC1)C(=O)CC1C(=O)NCCN1Cc1cccc(Oc2ccccc2)c1 (stereo not drawn)	none
CCCCNC(=O)c1ccc2c(SCC(=O)O)c3c(nc2c1)CCCC3	none
Cc1cc2cc(CNC(=O)c3ccc(S(=O)(=O)N(C)C)cc3)ccc2n1C	SRC2 TRFRET art 2108 (no result: SRC3 TRFRET art, SRC1 TRFRET art)
Cc1cc(C)c2nc(SCC(=O)Nc3ccc(S(=O)(=O)N4CCCC4)cc3)c(C)cc2c1	SRC2 TRFRET art 1973 (no result: SRC3 TRFRET art, SRC1 TRFRET art)
CCn1c(-c2nn(C)cc2Cl)n[nH]c1=S	none
Cc1oc2ccc(OC(=O)COc3c(F)c(F)c(F)c(F)c3F)cc2c1C(=O)OC(C)C	SRC2 TRFRET art 2175
O=C(NCc1n[nH]c(=S)n1-c1ccc(Br)cc1)c1ccc(S(=O)(=O)N2CCCC2)cc1	none
COc1ccc2sc3c(=O)[nH]c4ccccc4c3c2c1	PPARg SRC-1 ag 145 (no result: SRC3 TRFRET art, SRC1 TRFRET art)
CCOc1ccc(/C=N/n2cc(-c3ccccc3)[nH]c2=S)cc1	PPARg SRC-1 ag 24
COc1cccc(OC)c1-c1nn2c(-c3cc(-c4ccccc4)n[nH]3)nnc2s1	PPARg SRC-1 ag 20 (no result: SRC3 TRFRET art, SRC1 TRFRET art)
CC1(C)CCCC(C)(C)N1CC(O)COCCOc1ccc(Br)cc1 (stereo not drawn)	none
CCc1noc(C)c1C(=O)N1CCCC(CCC(=O)NCc2ccc(F)c(F)c2)C1 (stereo not drawn)	none
Cc1cc(C)cc(-n2c(C)cc(/C=N/NC(=O)c3ccncc3)c2C)c1	SRC2 TRFRET art 1986
COc1ccccc1C(=O)C1CCCN(C(=O)CSc2ccccn2)C1 (stereo not drawn)	PPARg SRC2 recr 24
O=C(O)C(Cc1c[nH]c2ccccc12)NS(=O)(=O)c1cccc2nsnc12 (stereo not drawn)	none
O=C(C1=C[C@@H](c2ccc(Br)cc2)C[C@@H](OCCCCO)O1)N1CCN(Cc2ccc3c(c2)OCO3)CC1	PPARg SRC-3 ag 31
